Where “and” joins values, the source holds several entries; their conditions need not be identical. Identical values can stand only once. Unmarked numbers belong to inactive results. Inconclusive results are not listed. A call without a number means that no potency is given here. Calls of active or inactive are those of the source. Unless noted, calls follow the shape of the dose curve; as a rule, active = well fitted curve in the direction sought with a large enough effect in the repeat runs; inconclusive = weak or mixed curves; inactive = flat fitted curve, though single readings scatter.
Columns and labels:
[1] = qHTS assay to test for compound auto fluorescence at 535 nm (green) in HEK293 cells (AID 720680); also: potency is read from the fitted curve at half-maximal effect
[2] = qHTS assay to test for compound auto fluorescence at 460 nm (blue) in HEK293 cell free culture (AID 720681); also: potency is read from the fitted curve at half-maximal effect
In short: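 Blue fluorescence (Ex 405/Em 460 nm, triamterene-equivalent) was read immediately after pin transfer of compound or DMSO into medium (DMEM, 10% FBS) without cells.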

[3] = qHTS assay to test for compound auto fluorescence at 535 nm (green) in HEK293 cell free culture (AID 720682); also: potency is read from the fitted curve at half-maximal effect
In short: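 DMEM + 10% FBS, cell-free; cpd or DMSO pinned in; Ex485/Em535 read; output as fluorescein-equivalent signal.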

[4] = qHTS assay to test for compound auto fluorescence at 590 nm (red) in HEK293 cell free culture (AID 720683)
In short: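 Red-channel autofluorescence of compounds in culture medium (DMEM, 10% FBS), no cells, measured at 540/590 nm. Rose Bengal sodium is the reference fluorophore for equivalence.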

[5] = qHTS assay to test for compound auto fluorescence at 590 nm (red) in HepG2 cell free culture (AID 720684)
In short: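 Steps: dispense MEM/10% FBS medium, no cells; pin compound or DMSO vehicle; read red channel, Ex/Em 540/590 nm. Output given as Rose Bengal sodium equivalents.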

[6] = qHTS assay to test for compound auto fluorescence at 460 nm (blue) in HepG2 cell free culture (AID 720685); also: potency is read from the fitted curve at half-maximal effect
In short: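 Compound (23 nL) or DMSO pinned into cell-free MEM with 10% FBS; blue fluorescence read at 405/460 nm excitation/emission, expressed as auto-fluorescence equivalency to triamterene.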

[7] = qHTS assay to test for compound auto fluorescence at 535 nm (green) in HepG2 cell free culture (AID 720686); also: potency is read from the fitted curve at half-maximal effect
[8] = qHTS assay to test for compound auto fluorescence at 460 nm (blue) in HepG2 cells (AID 720687); also: potency is read from the fitted curve at half-maximal effect
In short: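 Blue-channel autofluorescence (Ex/Em 405/460 nm, triamterene-equivalent) was measured after 1 hr compound exposure at 37 C, 5% CO2. Cells were HepG2, plated overnight at 37 C in MEM plus 10% FBS.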

[9] = target: Glucocorticoid receptor (Homo sapiens) (UniProt P04150); assay: qHTS assay to identify small molecule agonists of the glucocorticoid receptor (GR) signaling pathway (AID 720691; active = well fitted activation curve with a large enough effect in the signal ratio in the repeat runs, not every such curve was filed as active; the % refers to the signal ratio; also: potency is read from the fitted curve at half-maximal effect)
In short: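 qHTS in GR-bla HeLa cells: 4 h settling at 37 C/5% CO2, 18 h compound incubation at 37 C, 2 h LiveBLAzer B/G FRET substrate at room temperature, fluorescence intensity measured.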
Tags tell the direction and shape of the fitted curve or compound fluorescence and quenching.

Glucocorticoid receptor (Homo sapiens), sequence (P04150 whole entry, looked up): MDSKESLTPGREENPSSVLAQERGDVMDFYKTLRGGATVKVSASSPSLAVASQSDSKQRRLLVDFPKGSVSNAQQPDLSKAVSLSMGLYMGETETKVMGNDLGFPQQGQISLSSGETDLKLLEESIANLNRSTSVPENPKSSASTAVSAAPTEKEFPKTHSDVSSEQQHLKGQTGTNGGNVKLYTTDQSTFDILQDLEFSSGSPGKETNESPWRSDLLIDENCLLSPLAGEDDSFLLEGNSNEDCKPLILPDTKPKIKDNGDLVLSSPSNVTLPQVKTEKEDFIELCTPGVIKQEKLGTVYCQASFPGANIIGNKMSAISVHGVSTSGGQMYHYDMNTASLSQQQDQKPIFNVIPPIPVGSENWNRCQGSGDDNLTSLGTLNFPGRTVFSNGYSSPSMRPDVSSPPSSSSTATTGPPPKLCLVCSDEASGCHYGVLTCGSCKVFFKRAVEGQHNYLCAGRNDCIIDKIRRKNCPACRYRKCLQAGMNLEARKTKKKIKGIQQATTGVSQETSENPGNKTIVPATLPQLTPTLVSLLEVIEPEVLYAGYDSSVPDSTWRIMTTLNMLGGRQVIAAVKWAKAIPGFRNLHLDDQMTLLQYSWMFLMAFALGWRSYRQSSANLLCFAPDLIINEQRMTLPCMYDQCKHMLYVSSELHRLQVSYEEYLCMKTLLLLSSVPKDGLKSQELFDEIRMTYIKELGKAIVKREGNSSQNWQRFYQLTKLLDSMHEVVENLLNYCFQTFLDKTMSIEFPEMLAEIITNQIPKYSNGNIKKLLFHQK

In the case of `NC(N)=NC(=O)Cc1c(Cl)cccc1Cl`, the Potency [1] is reported as “inactive”, the Potency [2] is reported as “inactive” and the Potency [3] is reported as “inactive”. The outcome [4] was “inactive”, the outcome [5] was “inactive” and the Potency [6] was “inactive”. For the same compound, the Potency [7] was “inactive”, the Potency [8] was “inactive” and the Potency [9] was “inactive”.

For `O=S(=O)(O)c1ccc2nc(-c3ccccc3)[nH]c2c1`, the Potency [1] was “inactive”, the Potency [2] was “inactive” and the Potency [3] was “inactive”. The outcome [4] was “inactive”, the outcome [5] was “inactive” and the Potency [6] was “inactive”. The Potency [7] was “inactive” and the Potency [8] was “inactive”.

For `O=C1Nc2ccccc2C1(c1ccc(O)cc1)c1ccc(O)cc1`, the Potency [1] was “inactive”, the Potency [2] was “inactive” and the Potency [3] was “inactive”. For the same compound, the outcome [4] was “inactive”, the outcome [5] was “inactive” and the Potency [6] was “inactive”. The Potency [7] was “inactive” and the Potency [8] was “inactive”.

With `O` the Potency [1] was “inactive”, the Potency [2] was “inactive” and the Potency [3] was “inactive”. The outcome [4] was “inactive”, the outcome [5] was “inactive” and the Potency [6] was “inactive”. The Potency [7] was “inactive” and the Potency [8] was “inactive”.

In the case of `COc1ccc(CCN2CCC(Nc3nc4ccccc4n3Cc3ccc(F)cc3)CC2)cc1`, the Potency [1] is reported as “inactive”, the Potency [2] is reported as “inactive” and the Potency [3] is reported as “inactive”. The outcome [4] was “inactive”, the outcome [5] was “inactive” and the Potency [6] was “inactive”. The Potency [7] was “inactive” and the Potency [8] was “inactive”.

In the case of `CC1=CC(=O)c2ccccc2C1=O`, the Potency [1] is reported as “inactive”, the Potency [2] is reported as “inactive” and the Potency [3] is reported as “inactive”. The outcome [4] was “inactive”, the outcome [5] was “inactive” and the Potency [6] was “inactive”. The Potency [7] was “inactive”, the Potency [8] was “inactive” and the Potency [9] was “inactive”.

With `Cc1cc(Cc2cc(C)cc(C(C)(C)C)c2O)c(O)c(C(C)(C)C)c1` the Potency [1] was “inactive”, the Potency [2] was “inactive” and the Potency [3] was “inactive”. The outcome [4] was “inactive”, the outcome [5] was “inactive” and the Potency [6] was “inactive”. The Potency [7] was “inactive” and the Potency [8] was “inactive”.

In the case of `CC(=O)C1=C(C)[C@@H]2C[C@@]3(C1)[C@H](C)CC[C@H]3C2(C)C`, the Potency [1] is reported as “inactive”, the Potency [2] is reported as “inactive” and the Potency [3] is reported as “inactive”. The outcome [4] was “inactive”, the outcome [5] was “inactive” and the Potency [6] was “inactive”. For the same compound, the Potency [7] was “inactive” and the Potency [8] was “inactive”.

In the case of `NCCCCCC(=O)O`, the fluorescence, % of fluorescein [1] is reported as -0.0215% [at 18.6 µM], the fluorescence, % of fluorescent control [2] is reported as 0.0269% [at 18.6 µM] and the activity change [3] is reported as 0.0558% [at 18.6 µM, stronger effect = higher value]. For the same compound, the fluorescence, % of fluorescent control [4] was -0.0259% [at 18.6 µM], the fluorescence, % of Rose Bengal [5] was 0.496% [at 18.6 µM] and the fluorescence, % of fluorescent control [6] was 0.0102% [at 18.6 µM]. For the same compound, the fluorescence, % of fluorescein control [7] was -0.0066% [at 18.6 µM], the fluorescence, % of fluorescent control [8] was -0.0854% [at 18.6 µM] and the Potency [9] was “inactive”.

In the case of `CC[C@@H](N)CO`, the Potency [1] is reported as “inactive”, the Potency [2] is reported as “inactive” and the Potency [3] is reported as “inactive”. The outcome [4] was “inactive”, the outcome [5] was “inactive” and the Potency [6] was “inactive”. For the same compound, the Potency [7] was “inactive” and the Potency [8] was “inactive”.

With `C=C(C)C(=O)O` the Potency [1] was “inactive”, the Potency [2] was “inactive” and the Potency [3] was “inactive”. The outcome [4] was “inactive”, the outcome [5] was “inactive” and the Potency [6] was “inactive”. For the same compound, the Potency [7] was “inactive”, the Potency [8] was “inactive” and the Potency [9] was “inactive”.

With `Nc1ccc2cc3ccccc3cc2c1` the Potency [1] was “inactive”, the Potency [2] was 39.8 µM (active) and the Potency [3] was “inactive”. The outcome [4] was “inactive”, the outcome [5] was “inactive” and the Potency [6] was 39.8 µM [fluorescent] (active). The Potency [7] was “inactive” and the Potency [8] was 39.8 µM [fluorescent] (active).

With `c1ccc2c(c1)-c1cccc3c1c-2cc1ccccc13` the Potency [1] was “inactive”, the Potency [2] was “inactive” and the Potency [3] was “inactive”. For the same compound, the outcome [4] was “inactive”, the outcome [5] was “inactive” and the Potency [6] was “inactive”. For the same compound, the Potency [7] was “inactive”, the Potency [8] was “inactive” and the Potency [9] was 21.4 µM [fluorescent] (active) and 49 µM [fluorescent] (active).

In the case of `O=C(O)c1cc(Cl)cc(Cl)c1`, the Potency [1] is reported as “inactive”, the Potency [2] is reported as “inactive” and the Potency [3] is reported as “inactive”. The outcome [4] was “inactive”, the outcome [5] was “inactive” and the Potency [6] was “inactive”. For the same compound, the Potency [7] was “inactive”, the Potency [8] was “inactive” and the Potency [9] was “inactive”.

For `Oc1c(Cl)cc(Cl)cc1Sc1cc(Cl)cc(Cl)c1O`, the Potency [1] was “inactive”, the Potency [2] was “inactive” and the Potency [3] was “inactive”. For the same compound, the outcome [4] was “inactive”, the outcome [5] was “inactive” and the Potency [6] was “inactive”. The Potency [7] was “inactive” and the Potency [8] was “inactive”.

In the case of `O=C1OC2(c3ccc(O)cc3Oc3cc(O)ccc32)c2ccccc21`, the Potency [1] is reported as 3.16 µM [fluorescent] (active) and 2.82 µM [fluorescent] (active) and 3.98 µM [fluorescent] (active), the Potency [2] is reported as “inactive” and the Potency [3] is reported as 3.55 µM [fluorescent] (active) and 3.98 µM [fluorescent] (active). For the same compound, the outcome [4] was “inactive”, the outcome [5] was “inactive” and the Potency [6] was “inactive”. For the same compound, the Potency [7] was 3.16 µM [fluorescent] (active) and 2.82 µM [fluorescent] (active) and 3.55 µM [fluorescent] (active) and the Potency [8] was “inactive”.

With `O=C(Nc1ccccc1SSc1ccccc1NC(=O)c1ccccc1)c1ccccc1` the Potency [1] was “inactive”, the Potency [2] was “inactive” and the Potency [3] was “inactive”. The outcome [4] was “inactive”, the outcome [5] was “inactive” and the Potency [6] was “inactive”. The Potency [7] was “inactive” and the Potency [8] was “inactive”.

With `CC(COc1ccccc1)N(CCCl)Cc1ccccc1` (centres undefined) the Potency [1] was “inactive”, the Potency [2] was “inactive” and the Potency [3] was “inactive”. For the same compound, the outcome [4] was “inactive”, the outcome [5] was “inactive” and the Potency [6] was “inactive”. For the same compound, the Potency [7] was “inactive”, the Potency [8] was “inactive” and the Potency [9] was “inactive”.

For `c1ccc2c(c1)CCCC2C1=NCCN1` (centres undefined), the Potency [1] was “inactive”, the Potency [2] was “inactive” and the Potency [3] was “inactive”. The outcome [4] was “inactive”, the outcome [5] was “inactive” and the Potency [6] was “inactive”. For the same compound, the Potency [7] was “inactive” and the Potency [8] was “inactive”.

For `CC(C)CCOC(=O)c1ccc(N(C)C)cc1`, the Potency [1] was “inactive”, the Potency [2] was “inactive” and the Potency [3] was “inactive”. The outcome [4] was “inactive”, the outcome [5] was “inactive” and the Potency [6] was “inactive”. The Potency [7] was “inactive” and the Potency [8] was “inactive”.

For `CCOc1ccc2c(c1)C(C)=CC(C)(C)N2`, the Potency [1] was “inactive”, the Potency [2] was “inactive” and the Potency [3] was “inactive”. The outcome [4] was “inactive”, the outcome [5] was “inactive” and the Potency [6] was “inactive”. For the same compound, the Potency [7] was “inactive” and the Potency [8] was “inactive”.

In the case of `COc1ccc(Cc2cnc(N)nc2N)cc1OC`, the Potency [1] is reported as “inactive”, the Potency [2] is reported as “inactive” and the Potency [3] is reported as “inactive”. The outcome [4] was “inactive”, the outcome [5] was “inactive” and the Potency [6] was “inactive”. For the same compound, the Potency [7] was “inactive”, the Potency [8] was “inactive” and the Potency [9] was “inactive”.

Source: PubChem BioAssay (Tox21)
